In the supplement of paper PMC10849652:
The full data set covers some 7,900 targets. This sample favours those with a hit. About 0.6% of all pairs of compound and target were hits.

Tests used:
Test in all cases: log2 fold change, soluble protein after heating vs DMSO (PISA); higher = thermal stabilisation; K562 cells, 10 uM, 30 min; active = over 0.2 and 3.5 SD of the protein, either way, in both replicates (recomputed)
[1] = compound: CS(=O)(=O)c1ccc(-c2cnc(N)c(C(=O)Nc3ccccc3)n2)cc1
In short: (§1)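 For each measurement, 10 μM compound was applied for 30 min to K562 cells at 2×10^6 cells/mL. Aliquots were heated for 3 min across 48°C-58°C, pooled, and extracted in PBS with 0.5% NP-40 at 4°C; the supernatant after 21,000xg for 90 min was soluble protein. This was quantified by TMTpro 16plex LC-MS/MS with channel sums equalised, and thermal stability was reported relative to control samples from duplicates, on a log2 fold-change scale.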

crizotinib = compound: C[C@@H](Oc1cc(-c2cnn(C3CCNCC3)c2)cnc1N)c1c(Cl)ccc(F)c1Cl [crizotinib]
In short: as §1

[2] = compound: C[C@H](C1=CC=C(C=C1)C(=O)NC2=C3C=CNC3=NC=C2)N
In short: as §1

duvelisib = compound: C[C@H](Nc1ncnc2nc[nH]c12)c1cc2cccc(Cl)c2c(=O)n1-c1ccccc1 [duvelisib]
In short: as §1

gandotinib = compound: Cc1cc(Nc2cc(CN3CCOCC3)c3nc(C)c(Cc4ccc(Cl)cc4F)n3n2)n[nH]1 [gandotinib]
In short: as §1

tozasertib = compound: Cc1cc(Nc2cc(N3CCN(C)CC3)nc(Sc3ccc(NC(=O)C4CC4)cc3)n2)n[nH]1 [tozasertib]
In short: as §1

[3] = compound: Cc1cc(SCc2sc(-c3ccc(C(F)(F)F)cc3)nc2C)ccc1OCC(=O)O
In short: as §1

doramapimod = compound: Cc1ccc(-n2nc(C(C)(C)C)cc2NC(=O)Nc2ccc(OCCN3CCOCC3)c3ccccc23)cc1 [doramapimod]
In short: as §1

[4] = compound: C[C@@H]1COCCN1C2=NC(=NC(=C2)C3(CC3)S(=O)(=O)C)C4=C5C=CNC5=CC=C4
In short: as §1

ispinesib = compound: Cc1ccc(C(=O)N(CCCN)[C@@H](c2nc3cc(Cl)ccc3c(=O)n2Cc2ccccc2)C(C)C)cc1 [ispinesib]
In short: as §1

Measured: log2 fold change

CRLS1 (UniProt Q9UJA2)
inactive: [1] -0.228 | crizotinib 0.02 | [2] -0.047 | duvelisib -0.025 | gandotinib -0.083 | tozasertib 0 | [3] 0.05 | doramapimod 0.023

CHAF1A (UniProt Q13111)
inactive: [1] -0.015 | crizotinib 0.058 | [4] -0.058 | [2] 0.15 | duvelisib 0.051 | gandotinib -0.035 | [3] -0.04 | doramapimod 0.025 | ispinesib -0.098

CENPE (UniProt Q02224)
inactive: [1] 0.231 | crizotinib -0.018 | [2] -0.908 | duvelisib -0.563 | gandotinib 0.052 | tozasertib -0.155 | [3] 0.24 | doramapimod 0.108 | ispinesib -0.321

CHAMP1 (UniProt Q96JM3)
inactive: [1] 0.02 | crizotinib -0.154 | [4] 0.074 | [2] -0.071 | duvelisib -0.076 | gandotinib -0.046 | tozasertib 0.045 | [3] -0.049 | doramapimod -0.003 | ispinesib -0.185

CCNC (UniProt P24863)
inactive: [1] 0.051 | crizotinib -0.004 | [4] 0.027 | [2] 0.247 | duvelisib 0.044 | gandotinib -0.088 | [3] 0.018 | ispinesib 0.059
active: doramapimod 0.373

CDC42SE1 (UniProt Q9NRR8)
inactive: [1] 0 | crizotinib -0.099 | [4] 0.16 | [2] -0.031 | duvelisib 0.029 | tozasertib -0.106 | [3] -0.04 | doramapimod -0.06 | ispinesib -0.341

COG2 (UniProt Q14746)
inactive: [1] -0.029 | crizotinib -0.17 | [4] 0.094 | [2] 0.483 | duvelisib -0.094 | tozasertib -0.153 | [3] 0.061 | doramapimod 0 | ispinesib -0.264

CDK17 isoform 2 (UniProt Q00537)
inactive: [1] 0.087 | crizotinib -0.082 | [4] -0.035 | [2] 0.076 | duvelisib -0.006 | gandotinib 0.057 | [3] 0.126 | doramapimod 0.028

CRTC2 (UniProt Q53ET0)
inactive: [1] -0.02 | crizotinib -0.077 | [4] 0.08 | tozasertib -0.057 | doramapimod 0.062 | ispinesib 0.012

COPS3 isoform 2 (UniProt Q9UNS2)
inactive: [1] 0.054 | crizotinib 0.046 | [4] 0.116 | gandotinib -0.084 | tozasertib -0.165 | doramapimod 0.028 | ispinesib -0.371

CDK5RAP1 (UniProt Q96SZ6)
inactive: [1] 0.005 | crizotinib 0.041 | [4] 0.033 | [2] 0.031 | duvelisib -0.006 | gandotinib 0.033 | tozasertib 0.003 | [3] -0.025 | doramapimod 0.05 | ispinesib 0.048

CDCA2 (UniProt Q69YH5)
inactive: [1] 0.161 | crizotinib 0.025 | [4] 0.041 | [2] -0.021 | gandotinib 0.098 | tozasertib -0.159 | doramapimod 0.088 | ispinesib -0.04

CASP8 isoform 9 (UniProt Q14790)
Sequence of UniProt Q14790 (Q14790 whole entry, looked up): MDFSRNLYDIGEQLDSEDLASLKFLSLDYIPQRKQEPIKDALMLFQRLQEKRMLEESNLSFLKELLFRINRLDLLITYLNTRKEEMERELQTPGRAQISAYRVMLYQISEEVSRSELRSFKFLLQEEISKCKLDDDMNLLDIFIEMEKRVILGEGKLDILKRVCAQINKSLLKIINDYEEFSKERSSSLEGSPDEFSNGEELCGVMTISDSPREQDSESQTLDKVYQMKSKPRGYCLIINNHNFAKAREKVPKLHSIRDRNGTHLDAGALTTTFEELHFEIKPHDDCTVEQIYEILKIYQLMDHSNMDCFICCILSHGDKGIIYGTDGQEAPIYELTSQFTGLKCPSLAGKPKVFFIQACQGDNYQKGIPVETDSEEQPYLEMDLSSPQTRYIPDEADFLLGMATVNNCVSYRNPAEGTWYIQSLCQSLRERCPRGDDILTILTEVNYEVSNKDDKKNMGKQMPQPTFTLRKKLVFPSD
inactive: [1] 0.007 | crizotinib -0.02 | [4] -0.013 | duvelisib 0.104 | gandotinib -0.07 | tozasertib 0.181 | [3] -0.007 | doramapimod 0.072 | ispinesib -0.151

CDKN1B (UniProt P46527)
Sequence of UniProt P46527 (P46527 whole entry, looked up): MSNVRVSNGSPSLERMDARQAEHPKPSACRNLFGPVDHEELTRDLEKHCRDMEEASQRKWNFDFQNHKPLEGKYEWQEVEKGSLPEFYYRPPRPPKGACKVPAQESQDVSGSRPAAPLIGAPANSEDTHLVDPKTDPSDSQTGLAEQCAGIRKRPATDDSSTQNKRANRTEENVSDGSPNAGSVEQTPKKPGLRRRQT
inactive: [1] -0.017 | crizotinib -0.018 | [4] -0.295 | [2] -0.065 | duvelisib 0.059 | gandotinib 0.077 | [3] -0.06 | doramapimod -0.071 | ispinesib -0.01

CEP128 (UniProt Q6ZU80)
Sequence of UniProt Q6ZU80 (Q6ZU80 whole entry, looked up): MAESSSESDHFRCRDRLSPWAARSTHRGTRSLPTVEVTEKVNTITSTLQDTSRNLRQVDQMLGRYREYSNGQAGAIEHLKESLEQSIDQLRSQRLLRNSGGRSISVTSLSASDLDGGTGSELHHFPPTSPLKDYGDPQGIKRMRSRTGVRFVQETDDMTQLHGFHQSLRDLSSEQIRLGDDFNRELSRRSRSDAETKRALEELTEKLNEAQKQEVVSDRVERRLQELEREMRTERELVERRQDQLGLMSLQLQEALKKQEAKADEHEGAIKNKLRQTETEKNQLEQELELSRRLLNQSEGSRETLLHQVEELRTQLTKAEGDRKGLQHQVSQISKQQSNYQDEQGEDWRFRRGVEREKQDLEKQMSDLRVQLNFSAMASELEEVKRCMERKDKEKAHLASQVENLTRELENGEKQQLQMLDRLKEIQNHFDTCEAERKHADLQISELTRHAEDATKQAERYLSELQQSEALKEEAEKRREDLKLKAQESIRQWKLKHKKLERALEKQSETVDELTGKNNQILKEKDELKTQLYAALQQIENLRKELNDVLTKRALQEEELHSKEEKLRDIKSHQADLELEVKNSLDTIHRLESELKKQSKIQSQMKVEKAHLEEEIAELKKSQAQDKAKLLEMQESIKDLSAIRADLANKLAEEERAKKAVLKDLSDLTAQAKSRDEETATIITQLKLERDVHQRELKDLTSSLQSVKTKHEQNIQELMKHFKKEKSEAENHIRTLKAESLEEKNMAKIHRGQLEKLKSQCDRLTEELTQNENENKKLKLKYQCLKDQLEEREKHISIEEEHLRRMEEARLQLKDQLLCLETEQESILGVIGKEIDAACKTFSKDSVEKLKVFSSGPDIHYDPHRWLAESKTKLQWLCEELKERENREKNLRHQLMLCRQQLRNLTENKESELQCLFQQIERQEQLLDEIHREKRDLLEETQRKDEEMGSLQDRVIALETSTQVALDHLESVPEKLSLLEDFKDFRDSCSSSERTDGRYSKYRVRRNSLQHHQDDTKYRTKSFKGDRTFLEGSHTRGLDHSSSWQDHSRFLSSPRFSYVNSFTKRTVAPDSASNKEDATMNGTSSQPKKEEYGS
inactive: [1] 0.093 | crizotinib 0.056 | [2] 0.157 | duvelisib 0.183 | tozasertib 0.041 | [3] -0.07 | doramapimod 0.102

CCDC57 (UniProt Q2TAC2)
inactive: [1] -0.026 | crizotinib 0.06 | [4] 0.065 | [2] 0.139 | tozasertib 0.04 | doramapimod -0.035 | ispinesib -0.034

CHST11 (UniProt Q9NPF2)
Sequence of UniProt Q9NPF2 (Q9NPF2 whole entry, looked up): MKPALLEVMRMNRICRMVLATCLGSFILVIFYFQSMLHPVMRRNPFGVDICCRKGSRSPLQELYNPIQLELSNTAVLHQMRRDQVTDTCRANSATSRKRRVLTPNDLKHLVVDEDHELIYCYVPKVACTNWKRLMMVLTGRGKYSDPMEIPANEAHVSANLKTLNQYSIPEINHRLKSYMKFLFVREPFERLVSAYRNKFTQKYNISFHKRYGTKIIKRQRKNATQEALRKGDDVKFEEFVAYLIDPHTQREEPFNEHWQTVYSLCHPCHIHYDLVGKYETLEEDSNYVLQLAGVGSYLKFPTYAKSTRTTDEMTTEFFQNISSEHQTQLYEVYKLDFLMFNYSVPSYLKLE
inactive: [1] 0.056 | crizotinib -0.106 | [4] -0.037 | [2] 0.019 | gandotinib 0.029 | tozasertib -0.033 | doramapimod 0.087 | ispinesib -0.068

COX7C (UniProt P15954)
inactive: [1] 0.025 | crizotinib 0.147 | [4] 0.028 | duvelisib -0.04 | gandotinib 0.043 | tozasertib -0.015 | [3] -0.114 | doramapimod -0.072 | ispinesib -0.096

CDK16 isoform 2 (UniProt Q00536)
active: gandotinib 0.436
inactive: [1] 0.03 | crizotinib -0.036 | [4] 0.06 | [2] -0.07 | duvelisib 0.058 | [3] 0.096 | doramapimod -0.022 | ispinesib -0.046

CAB39L (UniProt Q9H9S4)
inactive: [1] 0.13 | crizotinib 0.036 | [4] -0.01 | duvelisib -0.014 | tozasertib 0.03 | [3] 0.053 | doramapimod 0.024 | ispinesib -0.031
active: gandotinib 0.448

CRTC1 isoform 2 (UniProt Q6UUV9)
Sequence of UniProt Q6UUV9 (Q6UUV9 whole entry, looked up): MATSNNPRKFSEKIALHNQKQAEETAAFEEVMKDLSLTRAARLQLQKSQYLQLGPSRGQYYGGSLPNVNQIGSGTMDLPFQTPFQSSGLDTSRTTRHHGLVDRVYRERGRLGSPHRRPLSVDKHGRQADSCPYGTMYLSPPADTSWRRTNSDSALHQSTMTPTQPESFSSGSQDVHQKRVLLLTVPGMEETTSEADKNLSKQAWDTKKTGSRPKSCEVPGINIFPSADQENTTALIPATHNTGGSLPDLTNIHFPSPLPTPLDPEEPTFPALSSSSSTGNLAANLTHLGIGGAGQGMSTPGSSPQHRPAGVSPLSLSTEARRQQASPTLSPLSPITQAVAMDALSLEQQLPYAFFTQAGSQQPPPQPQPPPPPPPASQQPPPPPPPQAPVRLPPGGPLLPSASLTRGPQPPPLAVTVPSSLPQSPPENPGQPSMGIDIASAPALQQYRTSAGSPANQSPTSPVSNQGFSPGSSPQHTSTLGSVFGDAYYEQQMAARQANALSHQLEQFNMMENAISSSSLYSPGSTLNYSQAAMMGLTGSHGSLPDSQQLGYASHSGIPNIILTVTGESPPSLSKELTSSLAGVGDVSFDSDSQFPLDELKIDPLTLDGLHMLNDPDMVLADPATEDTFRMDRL
inactive: [1] -0.068 | crizotinib -0.016 | [4] 0.192 | duvelisib 0.139 | gandotinib 0.008 | tozasertib -0.004 | [3] -0.076 | doramapimod 0.005 | ispinesib -0.11

C1D (UniProt Q13901)
inactive: [1] -0.073 | crizotinib 0.06 | [4] -0.107 | gandotinib 0.01 | tozasertib 0.005 | doramapimod -0.089 | ispinesib 0.007

C6orf120 (UniProt Q7Z4R8)
inactive: [1] 0.069 | crizotinib -0.04 | duvelisib -0.052 | tozasertib -0.032 | [3] 0.113 | doramapimod 0.134 | ispinesib -0.07

C22orf39 (UniProt Q6P5X5)
Sequence of UniProt Q6P5X5 (Q6P5X5 whole entry, looked up): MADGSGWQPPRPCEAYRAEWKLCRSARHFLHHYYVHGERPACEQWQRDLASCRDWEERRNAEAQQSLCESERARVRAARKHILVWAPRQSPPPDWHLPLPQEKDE
inactive: [1] 0.075 | crizotinib -0.303 | [4] 0.06 | [2] -0.057 | duvelisib 0 | tozasertib 0.096 | [3] -0.135 | doramapimod 0.072 | ispinesib -0.207

CPSF1 (UniProt Q10570)
Sequence of UniProt Q10570 (Q10570 whole entry, looked up): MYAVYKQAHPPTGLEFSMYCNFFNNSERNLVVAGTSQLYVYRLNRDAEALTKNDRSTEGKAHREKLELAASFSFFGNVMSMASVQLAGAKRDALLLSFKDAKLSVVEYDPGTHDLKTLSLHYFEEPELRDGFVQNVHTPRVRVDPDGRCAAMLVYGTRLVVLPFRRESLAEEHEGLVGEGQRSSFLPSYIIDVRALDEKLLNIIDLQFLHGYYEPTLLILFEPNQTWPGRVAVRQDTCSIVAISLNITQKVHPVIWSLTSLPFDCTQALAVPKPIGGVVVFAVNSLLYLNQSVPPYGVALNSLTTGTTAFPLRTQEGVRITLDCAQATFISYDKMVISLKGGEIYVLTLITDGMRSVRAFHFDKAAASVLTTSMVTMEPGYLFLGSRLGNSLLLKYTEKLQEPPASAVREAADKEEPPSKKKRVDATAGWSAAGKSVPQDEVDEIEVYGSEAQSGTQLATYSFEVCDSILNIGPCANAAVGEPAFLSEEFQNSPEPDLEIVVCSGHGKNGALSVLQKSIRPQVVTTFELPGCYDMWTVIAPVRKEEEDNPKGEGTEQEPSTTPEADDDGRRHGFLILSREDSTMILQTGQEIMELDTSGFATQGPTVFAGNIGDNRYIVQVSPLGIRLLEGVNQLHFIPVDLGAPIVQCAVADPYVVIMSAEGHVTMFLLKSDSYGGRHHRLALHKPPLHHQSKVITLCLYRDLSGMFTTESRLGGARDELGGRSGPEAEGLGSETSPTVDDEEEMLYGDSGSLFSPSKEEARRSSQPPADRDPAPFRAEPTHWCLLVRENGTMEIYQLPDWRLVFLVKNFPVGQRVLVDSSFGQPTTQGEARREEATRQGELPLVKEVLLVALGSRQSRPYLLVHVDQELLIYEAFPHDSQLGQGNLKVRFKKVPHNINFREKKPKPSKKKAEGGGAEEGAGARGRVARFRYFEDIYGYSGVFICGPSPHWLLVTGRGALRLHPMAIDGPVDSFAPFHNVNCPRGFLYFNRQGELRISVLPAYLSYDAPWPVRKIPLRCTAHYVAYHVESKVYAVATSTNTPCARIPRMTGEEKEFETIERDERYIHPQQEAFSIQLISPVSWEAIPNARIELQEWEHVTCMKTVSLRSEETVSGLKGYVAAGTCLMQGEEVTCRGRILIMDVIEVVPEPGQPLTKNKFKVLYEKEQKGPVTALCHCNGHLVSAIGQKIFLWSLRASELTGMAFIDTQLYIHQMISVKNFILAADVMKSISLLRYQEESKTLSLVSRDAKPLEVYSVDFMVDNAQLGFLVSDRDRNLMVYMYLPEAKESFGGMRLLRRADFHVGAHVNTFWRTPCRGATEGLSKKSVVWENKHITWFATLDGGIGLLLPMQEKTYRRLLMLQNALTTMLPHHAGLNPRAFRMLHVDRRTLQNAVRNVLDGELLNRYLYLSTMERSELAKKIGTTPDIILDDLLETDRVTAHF
inactive: [1] -0.015 | crizotinib -0.021 | [4] -0.185 | [2] 0.048 | duvelisib 0.064 | gandotinib -0.068 | tozasertib -0.032 | [3] 0.161 | doramapimod 0.09 | ispinesib 0.036

CLCN3 (UniProt P51790)
inactive: [1] -0.05 | crizotinib -0.191 | [4] 0.012 | [2] -0.003 | duvelisib 0.046 | gandotinib -0.062 | tozasertib 0.04 | [3] -0.006 | doramapimod -0.03
active: ispinesib -0.549

CASP7 isoform 3 (UniProt P55210)
inactive: [4] 0.3 | duvelisib -0.024 | gandotinib -0.155 | [3] -0.271

CDC25B isoform 4 (UniProt P30305)
inactive: [1] -0.104 | [4] -0.216 | [2] -0.057 | gandotinib 0.122 | doramapimod 0.132 | ispinesib 0.019

CCNDBP1 (UniProt O95273)
Sequence of UniProt O95273 (O95273 whole entry, looked up): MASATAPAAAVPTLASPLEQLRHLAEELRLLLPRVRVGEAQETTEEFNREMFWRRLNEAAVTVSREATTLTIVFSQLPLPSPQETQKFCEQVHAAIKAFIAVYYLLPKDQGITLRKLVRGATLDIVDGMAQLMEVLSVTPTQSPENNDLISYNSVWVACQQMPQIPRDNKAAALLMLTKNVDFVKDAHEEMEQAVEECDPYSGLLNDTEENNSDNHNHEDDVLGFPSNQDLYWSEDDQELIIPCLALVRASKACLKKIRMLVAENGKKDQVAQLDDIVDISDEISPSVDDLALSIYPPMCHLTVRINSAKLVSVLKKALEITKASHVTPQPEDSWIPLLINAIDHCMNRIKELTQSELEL
inactive: [1] 0.016 | [2] 0.06 | duvelisib 0.016 | gandotinib -0.066 | tozasertib 0.1 | [3] 0.043 | ispinesib -0.029

CHPT1 (UniProt Q8WUD6)
active: ispinesib -1.09
inactive: [1] 0.064 | [4] -0.07 | [2] 0.023 | duvelisib 0.025 | gandotinib 0.038 | tozasertib -0.016 | [3] 0.015

CNRIP1 (UniProt Q96F85)
inactive: [4] 0.209 | ispinesib -0.147

CNN1 (UniProt P51911)
active: gandotinib -0.673
inactive: [1] -0.052 | [4] 0.045 | [2] -0.121 | tozasertib -0.151

CNN3 (UniProt Q15417)
Sequence of UniProt Q15417 (Q15417 whole entry, looked up): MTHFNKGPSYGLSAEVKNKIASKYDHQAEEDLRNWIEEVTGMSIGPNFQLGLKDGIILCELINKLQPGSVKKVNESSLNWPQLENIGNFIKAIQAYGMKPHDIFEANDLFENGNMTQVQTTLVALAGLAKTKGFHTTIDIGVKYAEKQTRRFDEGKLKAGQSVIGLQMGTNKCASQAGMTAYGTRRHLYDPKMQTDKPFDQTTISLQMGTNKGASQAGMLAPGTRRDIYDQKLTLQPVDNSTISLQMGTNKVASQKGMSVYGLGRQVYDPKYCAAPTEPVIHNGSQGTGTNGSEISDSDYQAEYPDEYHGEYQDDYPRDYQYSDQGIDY
inactive: [1] 0.044 | [4] 0.075 | [2] -0.066 | duvelisib -0.02 | gandotinib -0.1 | tozasertib 0.069 | [3] 0.15

CCNT2 (UniProt O60583)
inactive: [1] -0.226 | [4] -0.148 | duvelisib -0.107 | gandotinib -0.065 | tozasertib -0.291 | [3] 0.047 | ispinesib -0.147

CLASP2 (UniProt O75122)
inactive: crizotinib -0.21 | [2] 0.155 | doramapimod 0.132 | ispinesib -0.007

CLN3 (UniProt Q13286)
inactive: crizotinib -0.327 | [4] 0.066 | [2] 0.071 | duvelisib 0.096 | tozasertib -0.006 | [3] -0.085 | doramapimod -0.047 | ispinesib -0.307

CD84 (UniProt Q9UIB8)
inactive: [1] 0.049 | [4] -0.201 | [2] -0.149 | duvelisib 0.036 | tozasertib -0.055 | [3] 0.056

CCDC187, A0A1W2PQX5
inactive: [4] -0.042 | gandotinib -0.352 | ispinesib 0.274
